Only some compounds are listed: those with a hit (about 1.1% of all), similar ones and a draw of the others.
Vaccinia Venus: qHTS for Stage-Specific Inhibitors of Vaccinia Orthopoxvirus: Venus Reporter Primary qHTS | Vaccinia virus Venus reporter expression, fluorescence | Potency, µM (highest dose often 36.5 µM), usual class: inhibitors | 330,000 tested, 0.46% active; calls by dose curve; tested in A549 cells; note: nearly all actives have a fitted effect of over 30% in size
VACV mCherry inh: qHTS for Stage-Specific Inhibitors of Vaccinia Orthopoxvirus: mCherry Reporter Primary qHTS; 310,000 tested, 0.63% active; Potency, µM (highest dose often 36.5 µM), most hits filed as inhibitors; Vaccinia virus mCherry reporter infection, fluorescence; AID 720579, 2013; calls by dose curve; tested in A549 cells; note: nearly all actives have a fitted effect of over 35% in size
AmpC inh no detg: qHTS Inhibitors of AmpC Beta-Lactamase (assay without detergent); AmpC nitrocefin hydrolysis, absorbance 480 nm, 0.0001% Triton; P00811; 330,000 tested, 0.52% active; Potency, µM (series often up to 57.1 µM), actives largely listed as inhibitors; note: nearly all actives have a fitted effect of over 20% in size
Target sequence (P00811 whole entry, looked up): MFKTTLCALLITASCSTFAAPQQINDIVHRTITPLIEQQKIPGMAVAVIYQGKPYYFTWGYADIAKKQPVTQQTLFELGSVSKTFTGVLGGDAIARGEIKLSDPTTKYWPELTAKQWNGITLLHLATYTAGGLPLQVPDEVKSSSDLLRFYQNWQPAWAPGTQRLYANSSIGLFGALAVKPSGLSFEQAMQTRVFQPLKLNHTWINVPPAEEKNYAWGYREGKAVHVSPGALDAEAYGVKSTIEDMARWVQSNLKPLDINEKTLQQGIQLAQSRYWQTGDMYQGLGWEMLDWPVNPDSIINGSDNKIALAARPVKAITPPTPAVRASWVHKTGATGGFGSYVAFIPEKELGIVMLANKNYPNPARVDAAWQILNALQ
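AmpC (5.3 nM in the dispensed reagent) in 20 mM phosphate pH 7.0 with 0.01% (detergent screen) or 0.0001% Triton X-100 was preincubated with compounds for 15 min at room temperature. Nitrocefin was then added from an 800 uM solution, and hydrolysis was followed at 480 nm.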
AmpC detergent: qHTS Inhibitors of AmpC Beta-Lactamase (assay with detergent) | AmpC hydrolysis of nitrocefin, absorbance 480 nm, 0.01% Triton | 370,000 tested, 0.041% active | P00811 | Potency, µM (highest dose often 114 µM), hits mostly inhibitors | AID 485294, 2010; note: nearly all actives have a fitted effect of over 25% in size
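20 mM phosphate pH 7.0 + 0.01% (detergent screen) or 0.0001% Triton X-100; 5.3 nM AmpC reagent; cpd preinc 15 min RT; nitrocefin (800 uM stock) to start; A480 q20 s × 4 min; Activity was normalised to no-enzyme and no-compound control wells.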
Each line names hits and unclear results; the compound was inactive in the other large screens; ! = not active in a repeat. Unless noted, calls come from the whole dose curve; as a rule, active = well fitted curve in the direction sought with a large enough effect; inconclusive = small, poorly fitted or top-dose-only effect, or another doubt; inactive = no such curve, though single readings can be large; an effect the other way counts as inactive or inconclusive.

O=C(/C=C\c1ccco1)Nc1nc(-c2ccc3ccccc3c2)cs1	Vaccinia Venus inconclusive, VACV mCherry inh inconclusive
O=c1cc(/C=C/c2ccc([N+](=O)[O-])cc2)c2ccccc2[nH]1	none (no result: AmpC inh no detg, AmpC detergent)
COc1cc(N(C)C)c(OC)cc1/C=C/c1ccnc2ccccc12	none (no result: AmpC inh no detg, AmpC detergent)
COCc1ccc(C(=O)N2CCOc3c(cc(-c4cc(C)c5cccc(OC)c5n4)cc3OC)C2)o1	none (no result: AmpC inh no detg, AmpC detergent)
C/C(=N\Nc1nc(C)cc(-c2ccccc2)n1)c1ccc(F)cc1	AmpC detergent inconclusive (no result: Vaccinia Venus, VACV mCherry inh)
CC(C)(C)C(=O)NC(NC(=S)Nc1sc2c(c1C#N)CCCC2)C(Cl)(Cl)Cl (stereo unspecified)	AmpC inh no detg 1.1µM (no result: Vaccinia Venus, VACV mCherry inh)
O=C1CCCC(=NNC(=O)c2cc3ccccc3cc2O)C1	AmpC inh no detg 31.6µM (no result: AmpC detergent)
CCN1C(=O)C(CC(=O)Nc2ccc(OC)cc2)N(CCN2CCOCC2)C1=S (stereo unspecified)	none (no result: Vaccinia Venus, VACV mCherry inh)
COc1cc(/C=C/C(=O)OCC(=O)NC(=O)NC(C)C)ccc1OCC#N	none
CN(C)CCCNc1nc(-c2ccccc2)nc2ccccc12	none
CCCC(=O)NC(c1ccccc1Cl)c1ccc2cccnc2c1O (stereo unspecified)	Vaccinia Venus inconclusive, VACV mCherry inh 1µM
Cc1cnc(SCC2CCCO2)nc1C1CCCN(Cc2nc(-c3ccccc3)cs2)C1 (stereo unspecified)	none (no result: AmpC inh no detg, AmpC detergent)
C[C@]12c3[nH]c4cc(-c5ccco5)ccc4c3CCN1C(=O)[C@@H](CC(=O)NCC13CC4CC(CC(C4)C1)C3)C[C@@H]2C(=O)N1CCOCC1	Vaccinia Venus 10µM, VACV mCherry inh inconclusive (no result: AmpC detergent)
CC(=O)c1c(C)[nH]c2ccc(OCC(O)CNCCc3ccccc3)cc12 (stereo unspecified)	none (no result: AmpC inh no detg, AmpC detergent)
O=C(Nc1cccc(Cl)c1)Nc1nnc(-c2ccncc2)s1	Vaccinia Venus inconclusive, AmpC inh no detg 16µM, AmpC detergent inconclusive
CN(C)CCCNc1c2ccccc2nc2ccccc12	Vaccinia Venus 8.91µM, VACV mCherry inh 7.08µM
O=C(Oc1ccc2c(c1)OCO2)c1cc2c(s1)CCC2	AmpC inh no detg 15.8µM (no result: Vaccinia Venus, VACV mCherry inh)
CCN(CC)C(=O)[C@H]1C[C@H](CC(=O)NCC23CC4CC(CC(C4)C2)C3)C(=O)N2CCc3c([nH]c4cc(-c5ccco5)ccc34)[C@]12C	Vaccinia Venus 11µM, VACV mCherry inh inconclusive (no result: AmpC detergent)
O=C(COc1ccccc1C(=O)Nc1ccccc1)Nc1cccc([N+](=O)[O-])c1	VACV mCherry inh inconclusive (no result: AmpC inh no detg, AmpC detergent)
COc1ccc([N+](=O)[O-])cc1NCc1cccc([N+](=O)[O-])c1	Vaccinia Venus 10µM, VACV mCherry inh inconclusive
COc1ccc(-c2nc3c4c(ncn3n2)-c2ccccc2CC42CCCC2)cc1	none
c1ccc2c(Nc3nnc(-c4ccncc4)s3)cccc2c1	AmpC inh no detg 10µM
CCC(C)[C@H](NC(=O)NCCCOC(C)C)C(=O)OC (stereo partly specified)	none
COc1cccc(C2(CC(=O)N3CCCOc4c(cccc4OC)C3)CC(=O)N(C)C2=O)c1 (stereo unspecified)	none (no result: AmpC inh no detg, AmpC detergent)
Cc1nc(C)c(CC(=O)N2CCOc3ccc(CN4CCOCC4)cc3C2)s1	none (no result: AmpC inh no detg, AmpC detergent)
O=C(NC1CCCCCCC1)c1ccccc1O	AmpC detergent inconclusive
CCOC(=O)Cc1csc(NC(=O)Nc2cccc(Cl)c2)n1	AmpC inh no detg 20µM
O=C(NCC1(N2CCCCC2)CCCCC1)c1ccc(-n2cc(NC(=O)c3cccnc3)cn2)cc1	none (no result: AmpC inh no detg, AmpC detergent)
CCOc1ccc(C(=O)N/N=C/c2ccc(-c3ccc(S(=O)(=O)Nc4ncccn4)cc3)o2)cc1	none (no result: Vaccinia Venus, VACV mCherry inh)
CCCc1cc(C(=O)Nc2cccc(C(C)=O)c2)no1	none
O=C(NC1CCCCC1)c1cc2ccccc2cc1O	VACV mCherry inh inconclusive, AmpC inh no detg 20µM
Nc1ccc2c(c1)C(=O)C(=O)c1ccccc1-2	Vaccinia Venus 3.5µM (no result: VACV mCherry inh)
CCC(=O)NC(c1ccc(Cl)cc1Cl)c1ccc2cccnc2c1O (stereo unspecified)	Vaccinia Venus inconclusive, VACV mCherry inh 2µM
CCOc1cc(CNCCc2c[nH]c3ccccc23)cc(Cl)c1OCC	Vaccinia Venus 11.2µM, VACV mCherry inh inconclusive
O=c1c(-c2ccc(O)cc2)coc2cc(O)ccc12	Vaccinia Venus 0.631µM!, VACV mCherry inh inconclusive (no result: AmpC inh no detg, AmpC detergent)
COCC(=O)Nc1cc(C(=O)NC2Cc3ccccc3C2)cc2nc(-c3cccnc3)n(C)c12	none (no result: AmpC inh no detg, AmpC detergent)
CCCCCCSc1nnc(-c2cnn(-c3ccccc3)c2-n2cccc2)n1C	Vaccinia Venus 10µM, VACV mCherry inh 10µM
C=C1C(=O)C23C(O)C1CCC2C12CCCC(C)(COC(C)=O)C1C(O)C3(O)OC2 (stereo unspecified)	Vaccinia Venus 3.98µM, VACV mCherry inh 2.51µM (no result: AmpC inh no detg, AmpC detergent)
C=CCn1c(SCC(=O)Nc2sccc2C(N)=O)nc2sc(CC)cc2c1=O	Vaccinia Venus 10µM (no result: VACV mCherry inh)
O=C1NC(=Nc2ccc3ccccc3c2)S/C1=C/c1ccco1	AmpC inh no detg 31.6µM (no result: Vaccinia Venus, VACV mCherry inh)
COc1ccc(/C=C/C(=O)c2c(C)cc(C)[nH]c2=O)c2ccccc12	Vaccinia Venus inconclusive, VACV mCherry inh 8.91µM
COc1ccc(NS(=O)(=O)c2ccc3nc(COc4cccc5ccccc45)[nH]c3c2)cc1	Vaccinia Venus inconclusive, AmpC inh no detg 3.98µM
CN1CCN(S(=O)(=O)c2ccc(Sc3nnc(-c4cccs4)n3-c3ccccc3)nc2)CC1	Vaccinia Venus inconclusive, VACV mCherry inh 10µM
c1ccc(CNc2c3ccccc3nc3ccccc23)cc1	Vaccinia Venus 11.2µM, VACV mCherry inh inconclusive
Cc1ccc(C)c(C(=O)NCCN(C)C)c1	none (no result: Vaccinia Venus, VACV mCherry inh)
COc1ccccc1C(=O)N1CCCC(c2nc(SCCN3CCOCC3)ncc2C)C1 (stereo unspecified)	none (no result: AmpC inh no detg, AmpC detergent)
Cc1ccc(S(=O)(=O)C2(C(=O)Nc3cccc(F)c3)CC2)cc1	AmpC inh no detg 2.8µM, AmpC detergent inconclusive
CCCSc1nc(-n2ncc(C#N)c2N)c2c3c(sc2n1)CCC(C)C3 (stereo unspecified)	AmpC inh no detg 2µM (no result: Vaccinia Venus, VACV mCherry inh)
Cc1cc(C)n2nc(S(=O)(=O)N(CC(C)C)CC(C)C)nc2n1	AmpC inh no detg 10µM, AmpC detergent inconclusive
O=C(N/N=C/c1cccc(C(F)(F)F)c1)c1cc2c(s1)-c1ccccc1CC2	AmpC inh no detg 0.16µM (no result: VACV mCherry inh)
CCCc1cc(C(=O)Nc2ccc(C(C)=O)cc2)no1	AmpC inh no detg 45µM
CN1C(=O)CC(c2ccccc2)Nc2ccccc21 (stereo unspecified)	none
CN(C)CCCNC(=O)c1ccc(-c2nc(-c3ccc(Cl)cc3)cs2)cc1	Vaccinia Venus 22µM, VACV mCherry inh inconclusive

Source: PubChem BioAssay (National Center for Advancing Translational Sciences (NCATS))
